Nine molecules from PubChem BioAssay (NCATS) can be followed below.

The structures appear in SMILES notation. Where “and” joins values, the source holds several entries; their conditions need not be identical. Identical values can stand only once. Results filed as inconclusive are left out. A structure can be active in one record and inactive in another. Calls of active or inactive are those of the source. The call rests on the fitted dose curve; in most records, active means well fitted curve in the direction sought with a large enough effect; inconclusive means small, poorly fitted or top-dose-only effect, or another doubt; inactive means no such curve, though single readings can be large; an effect the other way counts as inactive or inconclusive.

One test relates to MCC-26. As to the kind of experiment: qHTS assay to identify novel small-molecules to repurpose for Merkel cell carcinoma treatment (AID 1296009). Further: nearly all actives have a fitted effect of over 60% in size. Conditions: MCC and control cell lines, CellTiter-Glo viability, 72 h; series mostly up to 46 µM. In short, it runs like this: (§1)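 Cell viability, measured as CellTiter-Glo luminescence, was normalized between DMSO and no-cell wells. The cells had been exposed to 8- or 11-point compound dilutions for 72 hr at 37 degree celsius.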
(In general: In qHTS, concentration-response curves come from the screen itself.)

In a further test the test system is MKL-1. The test is described as above. Conditions: MCC and control cell lines, CellTiter-Glo viability, 72 h; series mostly up to 46 µM. In short, it runs like this: as §1
On the technique in general: Cellular ATP, detected with luciferase, serves as a proxy for viable cell number.

In another test the test system is MKL-2. The test is described as above. Conditions: MCC and control cell lines, CellTiter-Glo viability, 72 h; series mostly up to 46 µM. The procedure, abridged: as §1
A further test relates to UISO. Described as above. Conditions: MCC and control cell lines, CellTiter-Glo viability, 72 h; series mostly up to 46 µM. The procedure, abridged:
as §1

Another test has as its system WaGa. Described as above. Conditions: MCC and control cell lines, CellTiter-Glo viability, 72 h; series mostly up to 46 µM. In short, it runs like this:
as §1

A further test has as its system C33A. As to the kind of experiment: Primary qHTS to identify gynecologic anti-cancer compounds using libraries of approved drugs and bioactive compounds (AID 1345084). Further: nearly all actives have a fitted effect of over 55% in size. Conditions: Gynecologic cancer cell panel viability, ATPlite luminescence, 48 h; series mostly up to 57.5 µM. The procedure, abridged:
(§2)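 In this quantitative HTS, cell killing is estimated from loss of ATP-dependent luciferase light. Cells see five compound concentrations over a 48 h exposure.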

In the next test the test system is CAOV3. Described as above. To be noted: Gynecologic cancer cell panel viability, ATPlite luminescence, 48 h; series mostly up to 57.5 µM. The procedure, abridged:
as §2

Another test deals with CASKI. The test is described as above. To be noted: Gynecologic cancer cell panel viability, ATPlite luminescence, 48 h; series mostly up to 57.5 µM. In short, it runs like this: as §2
The next test deals with Es-2. Described as above. Conditions: Gynecologic cancer cell panel viability, ATPlite luminescence, 48 h; series mostly up to 57.5 µM. In short, it runs like this: as §2
A further test deals with HeLa. Described as above. To be noted: Gynecologic cancer cell panel viability, ATPlite luminescence, 48 h; series mostly up to 57.5 µM. The procedure, abridged: as §2
A further test deals with JEG-3. The test is described as above. Conditions: Gynecologic cancer cell panel viability, ATPlite luminescence, 48 h; series mostly up to 57.5 µM. The procedure, abridged:
as §2

A further test concerns OV90. Described as above. Conditions: Gynecologic cancer cell panel viability, ATPlite luminescence, 48 h; series mostly up to 57.5 µM. In short, it runs like this:
as §2

For another test, the system named is PA-1. Described as above. Conditions: Gynecologic cancer cell panel viability, ATPlite luminescence, 48 h; series mostly up to 57.5 µM. In short, it runs like this: as §2
Another test relates to SKOV3. The test is described as above. Conditions: Gynecologic cancer cell panel viability, ATPlite luminescence, 48 h; series mostly up to 57.5 µM. The procedure, abridged: as §2
The next test deals with Tov-21-G. The description is as above. To be noted: Gynecologic cancer cell panel viability, ATPlite luminescence, 48 h; series mostly up to 57.5 µM. The procedure, abridged: as §2
The next test has as its system Tov112D. The description is as above. Conditions: Gynecologic cancer cell panel viability, ATPlite luminescence, 48 h; series mostly up to 57.5 µM. The procedure, abridged: as §2
Test [1] can be described thus: Drug repurposing screens with cells derived from glioblastoma tumor samples (AID 1345199). Further: nearly all actives have a fitted effect of over 40% in size. Conditions: GBM patient neurospheres viability, ATP luminescence, 48 h. The procedure, abridged: (§3)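 Primary testing used CD133+ neurospheres from four GBM patients, seven concentrations, 48 h exposure and ATP-based viability; confirmation added three slower-growing patient lines.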

The test system of the next test is astro. The description is as above. To be noted: viability, ATP luminescence, 48 h; series mostly up to 45.9 µM. In short, it runs like this:
as §3

For another test, the system named is Hek293T. As to the kind of experiment: Primary qHTS to identify gynecologic anti-cancer compounds using libraries of approved drugs and bioactive compounds (AID 1345084). Further: nearly all actives have a fitted effect of over 55% in size. Conditions: Gynecologic cancer cell panel viability, ATPlite luminescence, 48 h, control line for the selectivity index; series mostly up to 57.5 µM. The procedure, abridged:
as §2

A further test has as its system NIH3T3. As to the kind of experiment: qHTS assay to identify novel small-molecules to repurpose for Merkel cell carcinoma treatment (AID 1296009). Further: nearly all actives have a fitted effect of over 60% in size. To be noted: MCC and control cell lines, CellTiter-Glo viability, 72 h. In short, it runs like this: as §1
Setting [2] is: at 45.9 µM (top of the series), tumour line B.
Setting [3] is: at 45.9 µM (top of the series), tumour line D.
Where [4] appears, read: at 46 µM (top of the series), tumour line A.
[5] abbreviates: at 46.1 µM (top of the series), tumour line C.
[6] abbreviates: at 44.8 µM (top of the series) unless noted.
On the % scale 0 is the no-effect control and ±100 the full control effect; potency means the concentration at half of the fitted maximal effect.

On to `O=c1[nH]cnc2[nH]ncc12`, for which the Potency entry with MCC-26, in the test with MKL-1, with MKL-2, with UISO, in the test on WaGa and in the test with C33A was “inactive” in each case. Moreover, the Potency result in the test on CAOV3, in the test on CASKI, in the test with Es-2, in the test with HeLa, with JEG-3 and in the test with OV90 was “inactive” throughout. Besides, the Potency entry with PA-1, in the test with SKOV3, in the test with Tov-21-G, in the test on Tov112D and with astro was “inactive” in each case. Moreover, the activity, negative = cell killing in test [1] (setting [2]) was -5.74% (inactive); in [1] (setting [3]), -0.0406% (inactive); in test [1] (setting [4]), -9.81% (inactive); in test [1] (setting [5]), 7.88% (inactive).
In the case of `O=NN(CCCl)C(=O)NCCCl`, the Potency result with MCC-26, in the test with MKL-1, with MKL-2, with UISO, with WaGa and in the test with C33A was “inactive” throughout. Moreover, the Potency result in the test with CAOV3, in the test on CASKI, in the test on Es-2, in the test on HeLa, with JEG-3 and in the test on OV90 was “inactive” throughout. Also, the Potency entry in the test with PA-1, in the test with SKOV3, in the test on Tov-21-G, in the test with Tov112D and with astro was “inactive” throughout. In addition, the activity, negative = cell killing in [1] (setting [2]) is -7.98% (inactive); in [1] (setting [3]), -22.2% (inactive); in [1] (setting [4]), -13.2% (inactive); in test [1] (setting [5]), -21% (inactive).
For the molecule `Cn1cnc([N+](=O)[O-])c1Sc1ncnc2nc[nH]c12`, the Potency entry in the test on MCC-26, in the test with CAOV3 and in the test with SKOV3 was “inactive” throughout. Also, the Potency in the test with MKL-1 is 10.8 µM (active) and inactive; in the test with MKL-2 it was 12.1 µM (active); with WaGa it was 1.91 µM (active); in the test with C33A, 8.91 µM (active) and 7.94 µM (active); in the test with CASKI it was 1.26 µM (active) and 3.55 µM (active); in the test with Es-2, 3.16 µM (active) and 10 µM (active). Besides, the Potency was 1.41 µM (active) in the test on HeLa; 15.8 µM (active) and 28.2 µM (active) in the test on Hek293T; 3.16 µM (active) in the test on JEG-3; 3.98 µM (active) and 7.08 µM (active) in the test with OV90; 1.12 µM (active) and 7.08 µM (active) with PA-1; 1.12 µM (active) and 3.16 µM (active) with Tov-21-G. In addition, the Potency is 5.62 µM (active) and 7.08 µM (active) in the test on Tov112D; 2.51 µM (active) in test [1] (tumour line A). Further, the activity, negative = cell killing was -21.8% (inactive) in test [1] (setting [2]) and -41.7% (inactive) in test [1] (setting [5]).
In the case of `CN(C)C(=O)c1ccc(S(=O)(=O)c2ccc(NC(=O)[C@@](C)(O)C(F)(F)F)c(Cl)c2)cc1`, the Potency result with MCC-26, in the test with MKL-1, with C33A, in the test with CAOV3, in the test with CASKI and with Es-2 was “inactive” in each case. Moreover, the Potency entry in the test with HeLa, in the test on Hek293T, with JEG-3, in the test on PA-1, with Tov-21-G and with Tov112D was “inactive” each time. For the same molecule, in the test with NIH3T3 (setting [6]), the result was inactive.
As to `CNC(=O)c1ccc(C)c(-n2c(C)cc(OCc3ccc(F)cc3F)c(Br)c2=O)c1`, the Potency result with MCC-26, in the test on MKL-1, in the test with C33A, in the test on CAOV3, with CASKI and in the test on Es-2 was “inactive” in each case. Besides, the Potency result with HeLa, in the test with Hek293T, with JEG-3, with OV90, in the test with PA-1 and with SKOV3 was “inactive” in each case. The Potency result with Tov-21-G and in the test on Tov112D was “inactive” throughout. Further, the result with NIH3T3 (setting [6]) was inactive.
For the molecule `C[C@]12CCC(=O)C=C1CC[C@@H]1[C@@H]2[C@@H](O)C[C@@]2(C)[C@H]1CC[C@]2(O)C(=O)CO`, the Potency result with MCC-26, with MKL-1, with MKL-2, in the test on UISO, in the test with WaGa and with C33A was “inactive” each time. Moreover, the Potency entry in the test on CASKI, with Es-2, in the test on HeLa, with Hek293T, in the test on JEG-3 and in the test with PA-1 was “inactive” in each case. In addition, the Potency entry with Tov-21-G and in the test with Tov112D was “inactive” each time.
On to `Cn1cnc2c(F)c(Nc3ccc(Br)cc3Cl)c(C(=O)NOCCO)cc21`, for which the Potency result in the test on MCC-26, with MKL-1, in the test on MKL-2, with UISO, with WaGa and in the test on C33A was “inactive” throughout. The Potency result with CAOV3, in the test with CASKI, with HeLa, with Hek293T, in the test with JEG-3 and in the test on PA-1 was “inactive” in each case. Further, the Potency result in the test on SKOV3 and in the test on Tov112D was “inactive” in each case. The Potency in the test with OV90 was 1.58 µM (active).
Take `Cc1ccccc1C(OCCN(C)C)c1ccccc1` (stereo not drawn): the Potency result with MCC-26, in the test with MKL-1, in the test with MKL-2, in the test with UISO, with WaGa and in the test on C33A was “inactive” throughout. Further, the Potency result with CAOV3, in the test with CASKI, in the test on Es-2, in the test with HeLa, in the test on Hek293T and in the test on JEG-3 was “inactive” throughout. For the same molecule, the Potency entry in the test with PA-1, with SKOV3, with Tov-21-G, in the test on Tov112D and in the test on astro was “inactive” in each case. Also, the activity, negative = cell killing in [1] (setting [3]) is -29.5% (inactive); in test [1] (setting [5]), 0.923% (inactive) and -8.9% (inactive).
As for `CCN(CC)CCCC(C)Nc1ccnc2cc(Cl)ccc12` (stereo not drawn), the Potency result in the test with MCC-26, in the test with MKL-1, in the test on UISO, with WaGa, in the test on C33A and with Es-2 was “inactive” throughout. The Potency result in the test on HeLa, with Hek293T, in the test on JEG-3, with PA-1, with SKOV3 and in the test on Tov-21-G was “inactive” throughout. Moreover, the Potency result in the test with Tov112D and in the test on astro was “inactive” throughout. In addition, the result in the test on NIH3T3 (at 9.27 µM (top of the series)) and in the test with NIH3T3 (at 44.8 µM (top of the series)) was inactive. Also, the activity change, negative = cytotoxicity in the test on CAOV3 is -18.6% [at 11.6 µM] (inactive); in the test on CASKI, -9.21% [at 11.6 µM] (inactive). Besides, the Potency in the test with OV90 was 5.62 µM (active); in test [1] (tumour line A), 15.8 µM (active). Moreover, in [1] (setting [5]), the activity, negative = cell killing was 3.03% (inactive).
